Experimental data published in PubChem BioAssay (NCI).
Compounds without any hit were thinned out: in the full panel of roughly 83,000, 20% have a hit.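 Cells were grown in 96-well plates and exposed to the test compound at a single concentration for 48 hours; results are reported as percent growth, with values below 10 considered active.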 Active and inactive are the calls of the source.

Columns and labels:
Assay in all cases: NCI-60 one-dose screen, 48 h (100 = growth as untreated, 0 = no growth, -100 = all killed)
Conditions in all cases: 10 µM unless noted
T-47D breast = system: T-47D breast
BT-549 breast = system: BT-549 breast
MDA-MB-435 melanoma = system: MDA-MB-435 melanoma
SW-620 colon = system: SW-620 colon
MCF7 breast = system: MCF7 breast
HCT-116 colon = system: HCT-116 colon
HCC-2998 colon = system: HCC-2998 colon
KM12 colon = system: KM12 colon

Measured: growth

CCCCCCCCN(CCCCCCCC)CC(O)c1ccc(Cl)c(C)c1Cl (centres undefined)
inactive: T-47D breast 75.9% | BT-549 breast 117% | MDA-MB-435 melanoma 91.4% | SW-620 colon 44.5% | MCF7 breast 90.4% | HCT-116 colon 63.5% | HCC-2998 colon 85.3% | KM12 colon 79.6%

COc1ncnc2c(-c3ccccc3)cn(COCc3ccccc3)c12
inactive: T-47D breast 14% | BT-549 breast 36.6% | MDA-MB-435 melanoma 29.7% | SW-620 colon 67.4% | MCF7 breast 48.1% | HCT-116 colon 41.7% | HCC-2998 colon 70% | KM12 colon 42.5%

CCN1c2ccccc2C(Cl)(c2ccc(N(C)C)cc2)c2ccccc21
inactive: T-47D breast 54.9% | BT-549 breast 62.1% | MDA-MB-435 melanoma 23.3% | SW-620 colon 12.2% | MCF7 breast 76.2% | HCT-116 colon 17.5% | HCC-2998 colon 78% | KM12 colon 21.9%

CCOC(=O)c1cc(C(=O)c2ccc(OC)c(OC)c2)n2ccc(-c3ccccn3)cc12
inactive: T-47D breast 23.1% | BT-549 breast 93.6% | MDA-MB-435 melanoma 70.7% | SW-620 colon 58.6% | MCF7 breast 73.3% | HCT-116 colon 99.9% | HCC-2998 colon 90.5% | KM12 colon 77.4%

CCOC(=O)c1sc2nc(-c3cc(OC)c(OC)c(OC)c3)nc(N3CCOCC3)c2c1C
inactive: BT-549 breast 41.2% | MDA-MB-435 melanoma 35.7% | SW-620 colon 36.4% | MCF7 breast 27.1% | HCT-116 colon 25.6% | HCC-2998 colon 51.5% | KM12 colon 31.4%
active: T-47D breast -6.97%

O=C(Nc1ccc(Oc2ccc(F)cc2)c(Cl)c1)c1cnccn1
active: MDA-MB-435 melanoma -2.8%
inactive: T-47D breast 42.9% | BT-549 breast 100% | SW-620 colon 37% | MCF7 breast 29.7% | HCT-116 colon 58.7% | HCC-2998 colon 76.3% | KM12 colon 27.5%

CCN(CC)CCSC(=O)C(O)(c1ccccc1)C1CCCC1 (centres undefined)
inactive: T-47D breast 109% | BT-549 breast 109% | MDA-MB-435 melanoma 115% | SW-620 colon 102% | MCF7 breast 114% | HCT-116 colon 109% | HCC-2998 colon 90.3% | KM12 colon 79.4%

COc1ncc(-c2ccc3nc(N)n(-c4ccccc4C(F)(F)F)c(=O)c3c2)cc1S(=O)(=O)Nc1ccc(F)cc1F
inactive: T-47D breast 30.3% | BT-549 breast 49.1% | MDA-MB-435 melanoma 31.2% | SW-620 colon 34.2% | MCF7 breast 43.7% | HCT-116 colon 32.5% | HCC-2998 colon 39.7% | KM12 colon 21.1%

C#CCNC(=O)CC[C@]1(C)[C@H]2CC[C@@H]3[C@@H]([C@@](C)(O)CCC=C(C)C)CC[C@@]3(C)[C@]2(C)CC[C@H]1C(=C)C
inactive: T-47D breast 37.3% [100 µM] | BT-549 breast 41.8% [100 µM] | MDA-MB-435 melanoma 43.2% [100 µM] | MCF7 breast 30.5% [100 µM] | HCT-116 colon 16.6% [100 µM] | HCC-2998 colon 87.2% [100 µM] | KM12 colon 36% [100 µM]
active: SW-620 colon -14.1% [100 µM]

CCn1cc(-c2cc(-c3ccc(Cl)cc3)nc(N)n2)c(-c2ccc(Br)cc2)n1
inactive: T-47D breast 48.1% | BT-549 breast 91.3% | MDA-MB-435 melanoma 92.8% | SW-620 colon 99.7% | MCF7 breast 72.2% | HCT-116 colon 66.3% | HCC-2998 colon 92.9% | KM12 colon 77.7%

COc1cc2c(cc1OCCCCCOc1ccc(-n3c(C)nc4ccccc4c3=O)cc1)N=C[C@@H]1CCCN1C2=O
active: T-47D breast -7.89% | BT-549 breast -89.2% | MDA-MB-435 melanoma -58.1% | SW-620 colon -13.8% | MCF7 breast -53.6% | HCT-116 colon 0.749% | HCC-2998 colon -61.7% | KM12 colon -45.7%

O=C(Nc1cccc2ccccc12)c1cc2ccccc2cc1O
active: MDA-MB-435 melanoma 0.191% | MCF7 breast 8.7% | HCT-116 colon 7.65%
inactive: T-47D breast 14.4% | BT-549 breast 11.6% | SW-620 colon 16.6% | HCC-2998 colon 27.7% | KM12 colon 10.2%

CCOc1cccc2c(NC(C)CCCN(CC)CC)c(C)cnc12 (centres undefined)
inactive: T-47D breast 115% | BT-549 breast 99.8% | MDA-MB-435 melanoma 101% | SW-620 colon 96.6% | MCF7 breast 97.7% | HCT-116 colon 93.4% | HCC-2998 colon 115% | KM12 colon 99.1%

O=C(Nc1ccc(F)cc1)c1ccccc1
inactive: T-47D breast 104% | BT-549 breast 84.8% | MDA-MB-435 melanoma 97.3% | SW-620 colon 101% | MCF7 breast 96% | HCT-116 colon 103% | HCC-2998 colon 109% | KM12 colon 104%

CCOC(=O)C(c1ccccc1)N1C(=O)c2ccccc2C1=O (centres undefined)
inactive: T-47D breast 97.3% | BT-549 breast 90.3% | MDA-MB-435 melanoma 93.1% | SW-620 colon 97.4% | MCF7 breast 91.4% | HCT-116 colon 98.5% | HCC-2998 colon 98.4% | KM12 colon 98.8%

C=C(C)[C@@H]1CC[C@]2(C(=O)NCCNCCNCCN)CC[C@]3(C)[C@H](CC[C@@H]4[C@@]5(C)CCC(=O)C(C)(C)[C@@H]5CC[C@]43C)[C@@H]12
inactive: BT-549 breast 58.3% [100 µM]
active: T-47D breast -4.36% [100 µM] | MDA-MB-435 melanoma -49.9% [100 µM] | SW-620 colon -76.7% [100 µM] | MCF7 breast -58% [100 µM] | HCT-116 colon -80.7% [100 µM] | HCC-2998 colon -90% [100 µM] | KM12 colon -81.9% [100 µM]

CC1(C)CC[C@]2(C(=O)O)CC[C@]3(C)C(=CC[C@@H]4[C@@]5(C)C/C(=C/c6ccco6)C(=O)C(C)(C)[C@@H]5CC[C@]43C)[C@@H]2C1
active: T-47D breast -0.554% [100 µM] | BT-549 breast -27.2% [100 µM] | MDA-MB-435 melanoma -70.6% [100 µM] | SW-620 colon -32.8% [100 µM] | MCF7 breast -8.44% [100 µM] | HCT-116 colon -71.8% [100 µM] | HCC-2998 colon -58.1% [100 µM] | KM12 colon -65.9% [100 µM]

CCCc1cc2cc(-n3nc(C)c4c3CC(C)(C)CC4=O)cc(NC3CCSCC3)c2c(=O)[nH]1
inactive: T-47D breast 54.7% | BT-549 breast 61.5% | MDA-MB-435 melanoma 26.5% | SW-620 colon 32.4% | MCF7 breast 36.5% | HCT-116 colon 19.8% | HCC-2998 colon 46.9% | KM12 colon 41.7%

N#C/C(C(=O)c1ccccc1)=C1/C(=O)Nc2ccc(Br)cc21
inactive: T-47D breast 90.5% | BT-549 breast 99.2% | MDA-MB-435 melanoma 102% | SW-620 colon 97% | MCF7 breast 95.9% | HCT-116 colon 99.8% | HCC-2998 colon 99.7% | KM12 colon 105%

CCN(CC)c1ccc2cc(C(Nc3ccc(Br)c(C(F)(F)F)c3)c3nnnn3C(C)(C)C)c(=O)oc2c1 (centres undefined)
inactive: T-47D breast 64.2% | BT-549 breast 97.3% | MDA-MB-435 melanoma 99.4% | SW-620 colon 98.7% | MCF7 breast 73.8% | HCT-116 colon 93.5% | HCC-2998 colon 106% | KM12 colon 102%

O=C(Nc1ccc(Oc2ccc(F)cc2)c(Cl)c1)c1cccnn1
inactive: T-47D breast 37.6% | BT-549 breast 103% | MDA-MB-435 melanoma 67.2% | SW-620 colon 94.1% | MCF7 breast 65.3% | HCT-116 colon 96.8% | HCC-2998 colon 89.1% | KM12 colon 79.2%

O=C1NC(=O)c2cc([N+](=O)[O-])cc3cccc1c23
inactive: T-47D breast 96.1% | BT-549 breast 96% | MDA-MB-435 melanoma 100% | SW-620 colon 98.2% | MCF7 breast 90% | HCT-116 colon 107% | HCC-2998 colon 107% | KM12 colon 105%

CNC(=O)c1cc(Oc2cccc3nc(NC(=O)Nc4cc(C(F)(F)F)cc(C(F)(F)F)c4)ccc23)ccn1
inactive: T-47D breast 15.5% | BT-549 breast 46.1% | MDA-MB-435 melanoma 40.2% | SW-620 colon 63.8% | MCF7 breast 50.4% | HCT-116 colon 36.7% | HCC-2998 colon 79.7% | KM12 colon 53.8%

COc1cc2c(O)n(CCCN3CCOCC3)c3c4cnc5cccc(c(=O)c3c2cc1OC)c54
inactive: T-47D breast 18.6% | BT-549 breast 57.9% | MDA-MB-435 melanoma 47.2% | SW-620 colon 34.9% | MCF7 breast 14.5% | HCT-116 colon 27.9% | HCC-2998 colon 59.2% | KM12 colon 46.3%

CC(C)(C)c1cc(C(=O)Nc2ccccc2C(=O)NCCN)cc(C(C)(C)C)c1
inactive: BT-549 breast 99.2%
active: T-47D breast -14.6% | MDA-MB-435 melanoma -73.3% | SW-620 colon -56.8% | MCF7 breast -63.1% | HCT-116 colon -94.7% | HCC-2998 colon -59.1% | KM12 colon -62.2%

Fc1cc2[nH]ncc2c2c3c(c(-c4cn[nH]c4C(F)(F)F)nc12)C1CCC3C1 (centres undefined)
inactive: MDA-MB-435 melanoma 22.8% | HCC-2998 colon 14.7%
active: T-47D breast 3.94% | BT-549 breast -60.7% | SW-620 colon 2.37% | MCF7 breast 2.59% | HCT-116 colon 1.87% | KM12 colon 7.9%

Cc1ccc(NC(=O)N[C@@H](Cc2cc(F)cc(F)c2)C(=O)N[C@@H]2C(=O)N3CCC[C@H]3C(=O)N3CCOC[C@H]3C(=O)N[C@@H](C)C(=O)N3C[C@H](C)C[C@H]3C(=O)O[C@H]2C)cc1
inactive: T-47D breast 27% | BT-549 breast 19.6% | MDA-MB-435 melanoma 21% | SW-620 colon 34.5% | MCF7 breast 25% | HCT-116 colon 12.5% | HCC-2998 colon 34.5% | KM12 colon 38.9%

C#C[C@]1(O)CC[C@H]2[C@@H]3CC=C4c5nc(Nc6ccccc6[N+](=O)[O-])sc5CC[C@]4(C)[C@H]3CC[C@@]21C
inactive: T-47D breast 41.3% | BT-549 breast 34% | MDA-MB-435 melanoma 66.1% | SW-620 colon 76% | MCF7 breast 56.9% | HCT-116 colon 45.7% | HCC-2998 colon 61.1% | KM12 colon 54.1%
